# In PubChem BioAssay (NCI):
# The panel holds about 83,000 compounds, 20% with a hit somewhere; the sample as a whole holds those more often.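 Cells were grown in 96-well plates and exposed to the test compound at a single concentration for 48 hours; results are reported as percent growth, with values below 10 considered active.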 Unmarked numbers belong to inactive results. Active and inactive are the calls of the source.
# What was measured:
# Assay in all cases: NCI-60 one-dose screen, 48 h (100 = growth as untreated, 0 = no growth, -100 = all killed)
# Details in all cases: 10 µM unless noted
# [1] = system: DU-145 prostate
# [2] = system: K-562 leukemia
# [3] = system: MALME-3M melanoma
# [4] = system: MDA-MB-231 breast
# [5] = system: RXF 393 renal
# [6] = system: SF-268 CNS
# [7] = system: SF-295 CNS
# [8] = system: SF-539 CNS
# [9] = system: UACC-257 melanoma
# [10] = system: M14 melanoma
# [11] = system: HCT-15 colon
# [12] = system: HT29 colon
# [13] = system: SNB-75 CNS
# [14] = system: SNB-19 CNS
# [15] = system: U251 CNS
# [16] = system: PC-3 prostate
# [17] = system: SK-MEL-5 melanoma
# [18] = system: UACC-62 melanoma
# [19] = system: LOX IMVI melanoma
# [20] = system: SK-MEL-28 melanoma
SMILES,growth [1],growth [2],growth [3],growth [4],growth [5],growth [6],growth [7],growth [8],growth [9],growth [10],growth [11],growth [12],growth [13],growth [14],growth [15],growth [16],growth [17],growth [18],growth [19],growth [20]
c1ccc(-c2n(Cc3ccc4ccccc4n3)cc[n+]2Cc2ccc3ccccc3c2)cc1,28.2%,5.02% (active),-20% (active),-6.39% (active),-8.14% (active),20.5%,-7.2% (active),11.5%,-27.1% (active),-24.8% (active),70.5%,-9.68% (active),3.74% (active),9.86% (active),8.14% (active),1.28% (active),-95.2% (active),-46.2% (active),-25.9% (active),0.22% (active)
CC1(c2ccccc2Cl)NC(=O)NC1=O (stereo not given),105%,100%,101%,105%,113%,103%,97.1%,99.5%,91%,106%,99.2%,97.9%,88.1%,97.8%,96.7%,91.2%,101%,95.5%,97.5%,105%
C#Cc1ccccc1NC(=O)c1sc2nc3c(cc2c1N)CCCCCC3,50%,74.5%,8.8% (active),5.3% (active),92.9%,48.5%,75.7%,62.2%,96%,56.5%,70.2%,36.3%,39.2%,76.5%,23.4%,77.4%,89.6%,91.8%,22.8%,91.1%
CCCCCCCCCCCCCC1=NCC[N+]1(CCO)Cc1ccccc1 (stereo not given),-89.2% (active),-50.9% (active),-75.8% (active),-79.9% (active),-92.3% (active),-69.9% (active),-71.7% (active),-93.8% (active),-71.8% (active),-79.4% (active),-89.4% (active),-89.3% (active),66%,-82.1% (active),-88.7% (active),-88.4% (active),-73.6% (active),-87.4% (active),-92% (active),-90.7% (active)
CC[C@]12C=CCN3CC[C@@]4(c5cc(NC(=O)CCC(=O)O[C@H]6CC[C@H]7[C@@H]8CC[C@H]9CC(=O)CC[C@]9(C)[C@H]8CC[C@]67C)c(OC)cc5N(C)[C@H]4[C@@](O)(C(=O)OC)[C@@H]1OC(C)=O)[C@@H]32,86.8%,41.7%,77.7%,83%,66.2%,74.3%,68.4%,74.1%,94.5%,67.5%,58.2%,39%,57.1%,84.7%,64.3%,47.7%,54.4%,81.2%,78.1%,92.5%
C#CCN(CCCOc1ccc(Cl)cc1Cl)CCCSC(=O)CCCCCN1/C(=C\C=C2/CCCC(/C=C/C3=[N+](CCCCCC(=O)[O-])c4ccccc4C3(C)C)=C2Cl)C(C)(C)c2ccccc21,47%,0.955% (active),-56.2% (active),-6.25% (active),-45.2% (active),7.44% (active),53.3%,-50.2% (active),30.8%,49.7%,87.2%,-26.7% (active),42.4%,14.7%,-63.8% (active),20.9%,-25.7% (active),-25.8% (active),-29.8% (active),-9.83% (active)
N#Cc1c(-c2ccc(F)cc2)nc(N/N=C/c2cccc(O)c2)nc1N1CCOCC1,65.9%,67.5%,100%,96.8%,53.9%,88.3%,98.9%,78.4%,88.8%,85.6%,69.5%,79.8%,73.9%,96.1%,73.5%,72.7%,90%,87.7%,85.2%,99%
CCSc1ccc(C2C(Br)C(=O)N2c2cc(OC)c(OC)c(OC)c2)cc1 (stereo not given),12.3%,8.26% (active),70.1%,19.7%,2.05% (active),38.7%,15.7%,-1.17% (active),45.2%,4.2% (active),15.2%,2.99% (active),51.1%,33.4%,12.1%,20%,-11.3% (active),29.6%,25.7%,56.7%
O=C(O)C(C(=O)O)c1cccc2ccccc12,105%,93.8%,107%,108%,107%,98%,101%,94.5%,88.1%,101%,104%,94.9%,99.3%,98.3%,99.5%,100%,103%,96.8%,97.4%,111%
C=C1C(=O)O[C@H]2[C@H]1CC/C(COC(=O)c1cn(C)c3ccccc13)=C\CC[C@@]1(C)O[C@@H]21,-72.4% (active),0.396% (active),-60.3% (active),-49% (active),-87.8% (active),-8.89% (active),63.8%,-58% (active),-56% (active),-36.8% (active),-44.9% (active),-77.2% (active),59%,25.6%,11.7%,-55.1% (active),4.24% (active),-51.1% (active),-86.5% (active),-22% (active)
Cc1c(C(=O)Nc2nc3ccccc3[nH]2)cnn1-c1ccccn1,112%,93.5%,106%,109%,105%,107%,102%,98.9%,82.4%,111%,104%,66%,104%,101%,97.4%,93.1%,99.9%,107%,104%,112%
COC(=O)CCc1cc(O)c2c(c1)[C@@H](C(=O)OC)[C@H](c1ccc(O)c(O)c1)O2,95%,26.2%,66.8%,78.8%,88.5%,74.1%,84.7%,74.5%,85.6%,32.5%,50.3%,95%,71.2%,74.9%,71%,85.5%,76.4%,66%,63.4%,73.8%
COc1ccc(C(C)c2cc(OC)c(OC)c(OC)c2)cc1 (stereo not given),9.97% (active),7.1% (active),67.5%,30.5%,24.7%,37.5%,15.6%,-7.56% (active),53%,7.54% (active),18%,4.2% (active),38.2%,34.1%,18%,24.5%,-31.5% (active),28.1%,26.1%,61.1%
O=C1NN(c2ccccc2)C(c2ccc(Cl)cc2)N2CCC[C@H]12 (stereo not given in full),100%,97%,92.2%,113%,108%,97.4%,101%,111%,94.7%,97.9%,92.9%,101%,75.6%,94.6%,101%,99.6%,96.1%,87.3%,87.8%,104%
CCCCN(CCCC)CC(CN(CC)CC)OC(=O)Nc1ccccc1 (stereo not given),99.9%,76%,90.3%,69.7%,95.1%,94.9%,77.5%,94.4%,111%,80.9%,63.4%,37.1%,78.3%,107%,96.8%,89.6%,100%,111%,87.7%,105%
